The target in assay [1] is Voltage-gated inwardly rectifying potassium channel KCNH2 (Homo sapiens) (UniProt Q12809). The assay can be described thus: qHTS Assay for Small Molecule Inhibitors of the Human hERG Channel Activity (AID 588834).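 Also: lower thallium flux fluorescence means stronger hERG block; nearly all actives have a fitted effect of over 50% in size.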 Also: potency is read from the fitted curve at half-maximal effect. Put shortly: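 Cells were infected with hERG-BacMam virus for 4 hrs at room temperature, grown overnight, then seeded at 2000/well. After dye loading and roughly 10 min compound treatment, thallium influx was triggered and fluorescence recorded.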

For assay [2], the target named is Luciferin 4-monooxygenase (Photinus pyralis) (UniProt P08659). Nature of the assay: Biochemical firefly luciferase enzyme assay for NPC (AID 624030).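 Also: purified P. pyralis luciferase at 10 nM with luciferin and ATP substrate; 0% = DMSO and -100% = full luciferase inhibition by PTC124 control; nearly all actives have a fitted effect of over 70% in size.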 Put shortly: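 Purified P. pyralis luciferase at 10 nM in 50 mM Tris Acetate (final), luminescence read within 5 minutes of enzyme addition to compounds. Activity normalised to PTC124 versus DMSO; concentration-response curves classed by r2, magnitude and activity.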

Assay [3] can be described thus: S16 Schwann cell viability assay (CellTiter-Glo assay) (AID 624031).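 Also: native untransfected S16 rat Schwann cells; plate controls were DMSO-treated cells for no effect and cell-free wells for full effect; nearly all actives have a fitted effect of over 70% in size.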 Put shortly: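 Rat S16 Schwann cells without reporter constructs received compound or DMSO for 24 h at 37 °C under 5% CO2. Cellular ATP was then quantified by CellTiter-Glo luminescence, with vehicle wells defined as 0% activity and cell-free wells as reference.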
(In general: ATP-based viability assays read luminescence as a measure of living cells.)

The nature of assay [4]: S16 Schwann cell PMP22 intronic element firefly luciferase assay (AID 624032).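 Also: plate controls were DMSO for no effect and PTC124 positive control mean for full effect; nearly all actives have a fitted effect of over 30% in size.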 Put shortly:
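Rat S16 Schwann cells stably carrying firefly luciferase driven by a PMP22 intronic element, in 10% FBS, treated 24 h at 37 C. ONE-Glo luminescence normalized to PTC124 control and DMSO (0%); curves classed by r2, magnitude and activity.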

Assay [5] is described as follows: S16 Schwann cell PMP22 intronic element beta-lactamase assay (AID 624044; calls by dose curve;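 also: 0% = DMSO and -100% = potassium clavulanate positive control; nearly all actives have a fitted effect of over 15% in size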). To be noted: S16 rat Schwann cells, PMP22 element beta-lactamase FRET, 24 h; ratio activity, negative = inhibition: at 38.3 µM (top of the series) unless noted. Put shortly:
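Beta-lactamase reporter under a PMP22 intronic regulatory element in stable S16 rat Schwann cells; 24 h compound exposure. 460 nm blue signal normalized between DMSO (0%) and potassium clavulanate, with 535 nm FRET tracking viability; curves classed by r2 and response.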

Results filed as inconclusive are left out. Values without a mark were called inactive. Activity calls are given as the source filed them. Unless noted, calls follow the shape of the dose curve; as a rule, active = well fitted curve in the direction sought with a large enough effect; inconclusive = small, poorly fitted or top-dose-only effect, or another doubt; inactive = no such curve, though single readings can be large; an effect the other way counts as inactive or inconclusive.

Sequence of Luciferin 4-monooxygenase (Photinus pyralis) (P08659 whole entry, looked up): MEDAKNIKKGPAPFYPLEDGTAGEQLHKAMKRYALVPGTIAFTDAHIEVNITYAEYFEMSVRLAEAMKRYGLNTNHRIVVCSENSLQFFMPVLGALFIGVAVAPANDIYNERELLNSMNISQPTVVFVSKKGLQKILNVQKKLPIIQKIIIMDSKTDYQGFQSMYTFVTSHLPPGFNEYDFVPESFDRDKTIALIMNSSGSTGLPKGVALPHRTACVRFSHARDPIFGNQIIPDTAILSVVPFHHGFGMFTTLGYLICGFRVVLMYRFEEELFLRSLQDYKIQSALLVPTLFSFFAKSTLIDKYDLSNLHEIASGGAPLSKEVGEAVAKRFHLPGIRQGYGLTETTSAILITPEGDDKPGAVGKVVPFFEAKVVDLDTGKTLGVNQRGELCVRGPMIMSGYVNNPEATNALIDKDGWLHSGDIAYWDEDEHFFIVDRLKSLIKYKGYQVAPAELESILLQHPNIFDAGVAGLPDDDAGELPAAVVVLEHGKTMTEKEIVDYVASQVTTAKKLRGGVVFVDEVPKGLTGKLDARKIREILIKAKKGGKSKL
Sequence of Voltage-gated inwardly rectifying potassium channel KCNH2 (Homo sapiens) (Q12809 whole entry, looked up): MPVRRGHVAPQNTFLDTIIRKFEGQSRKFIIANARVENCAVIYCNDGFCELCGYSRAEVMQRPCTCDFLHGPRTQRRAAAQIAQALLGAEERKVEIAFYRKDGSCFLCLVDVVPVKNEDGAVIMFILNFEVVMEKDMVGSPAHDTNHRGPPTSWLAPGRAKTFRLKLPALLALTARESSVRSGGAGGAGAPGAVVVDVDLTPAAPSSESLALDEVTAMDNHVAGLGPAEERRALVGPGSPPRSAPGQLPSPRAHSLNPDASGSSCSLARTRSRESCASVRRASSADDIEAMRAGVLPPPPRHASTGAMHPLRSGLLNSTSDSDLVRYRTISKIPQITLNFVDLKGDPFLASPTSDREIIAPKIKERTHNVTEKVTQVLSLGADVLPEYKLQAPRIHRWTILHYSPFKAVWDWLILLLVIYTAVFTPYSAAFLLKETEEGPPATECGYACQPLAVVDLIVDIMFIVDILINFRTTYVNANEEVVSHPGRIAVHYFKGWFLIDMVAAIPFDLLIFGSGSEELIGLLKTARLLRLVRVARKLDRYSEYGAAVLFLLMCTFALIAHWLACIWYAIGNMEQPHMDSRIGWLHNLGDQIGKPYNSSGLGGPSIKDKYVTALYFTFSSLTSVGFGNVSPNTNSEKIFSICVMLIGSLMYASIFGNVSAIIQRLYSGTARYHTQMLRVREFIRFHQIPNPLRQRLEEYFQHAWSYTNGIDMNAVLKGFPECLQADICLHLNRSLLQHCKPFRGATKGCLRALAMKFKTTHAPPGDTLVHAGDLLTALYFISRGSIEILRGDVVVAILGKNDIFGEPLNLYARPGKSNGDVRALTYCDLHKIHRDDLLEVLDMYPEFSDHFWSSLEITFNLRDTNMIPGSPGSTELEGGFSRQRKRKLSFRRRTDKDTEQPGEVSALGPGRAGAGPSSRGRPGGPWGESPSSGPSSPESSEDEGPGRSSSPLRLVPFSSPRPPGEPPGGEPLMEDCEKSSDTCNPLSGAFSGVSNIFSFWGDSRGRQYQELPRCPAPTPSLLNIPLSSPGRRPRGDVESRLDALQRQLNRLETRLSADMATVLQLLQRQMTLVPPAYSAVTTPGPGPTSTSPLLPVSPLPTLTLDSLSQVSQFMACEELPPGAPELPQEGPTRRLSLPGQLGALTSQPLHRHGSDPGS

On to `Cc1c(C)c2c(c(C)c1OC(=O)CCC(=O)O)CC[C@@](C)(CCC[C@H](C)CCC[C@H](C)CCCC(C)C)O2`, for which the Potency result in assay [1], in assay [2], in assay [3] and in assay [4] was “inactive” throughout. For the same compound, the ratio activity, negative = inhibition in assay [5] is -15.1%.

Consider `CC/C(=C(/CC)c1ccc(OP(=O)(O)O)cc1)c1ccc(OP(=O)(O)O)cc1`, for which the Potency entry in assay [1], in assay [2], in assay [3] and in assay [4] was “inactive” each time. Besides, the ratio activity, negative = inhibition in assay [5] was 2.34%.

As for `O=C1N=C2SCCN2C(=O)C1Cc1ccc(Cl)cc1` (configuration not stated), the Potency result in assay [1], in assay [2], in assay [3] and in assay [4] was “inactive” throughout. Also, the ratio activity, negative = inhibition in assay [5] was 0.0729%.

Consider `CC(CNC(=O)c1cccnc1)NC(=O)c1cccnc1` (configuration not stated), for which the Potency result in assay [1], in assay [2], in assay [3] and in assay [4] was “inactive” each time. In addition, the ratio activity, negative = inhibition in assay [5] is 0%.

As for `C[C@H](CCC(=O)O)[C@H]1CC[C@H]2[C@@H]3CC[C@@H]4C[C@H](O)CC[C@]4(C)[C@H]3C[C@H](O)[C@]12C`, the Potency result in assay [1], in assay [2], in assay [3] and in assay [4] was “inactive” throughout. Moreover, in assay [5], the ratio activity, negative = inhibition is 1.95%.

With `O=C1c2ccccc2C(=O)C1c1ccc(F)cc1`, the Potency result in assay [1], in assay [2], in assay [3] and in assay [4] was “inactive” each time. Besides, in assay [5], the ratio activity, negative = inhibition is 2.55%.

On to `OC/C=C/c1ccccc1`, for which the Potency entry in assay [1], in assay [2], in assay [3] and in assay [4] was “inactive” throughout. In assay [5], the ratio activity, negative = inhibition was -1.9%.

Regarding `N=C(N)n1cccn1`, the Potency entry in assay [1], in assay [2], in assay [3] and in assay [4] was “inactive” each time. In addition, in assay [5], the ratio activity, negative = inhibition is -0.887%.

Regarding `CN(Cc1ccccc1)Cc1ccccc1`, the Potency result in assay [1], in assay [2], in assay [3] and in assay [4] was “inactive” in each case. The ratio activity, negative = inhibition in assay [5] was 0.417%.

For the compound `C[C@H](N)C(=O)N[C@@H](C)P(=O)(O)O`, the Potency entry in assay [1], in assay [2], in assay [3] and in assay [4] was “inactive” in each case. For the same compound, the ratio activity, negative = inhibition in assay [5] was 4.18%.

Consider `CNC(=O)C[C@@H](N)C(=O)N[C@@H](C(=O)N[C@@H]1C(=O)N2[C@@H]1SC(C)(C)[C@@H]2C(=O)O)c1ccc(O)cc1`, for which the Potency result in assay [1], in assay [2], in assay [3] and in assay [4] was “inactive” throughout. The ratio activity, negative = inhibition in assay [5] is -2.79%.

On to `O=C(NNCS(=O)(=O)O)c1ccncc1`, for which the Potency entry in assay [1], in assay [2], in assay [3] and in assay [4] was “inactive” each time. The ratio activity, negative = inhibition in assay [5] is -19.9% (active).

`C/C(=C\C(=O)OCCCCCCCCC(=O)O)C[C@@H]1OC[C@H](C[C@@H]2O[C@H]2[C@@H](C)[C@H](C)O)[C@@H](O)[C@H]1O`: the Potency result in assay [1], in assay [2], in assay [3] and in assay [4] was “inactive” each time. Moreover, the ratio activity, negative = inhibition in assay [5] is 0.0634%.

For `COc1ccc2c(=O)c(C)c(-c3ccccc3)oc2c1CN(C)C`, the Potency entry in assay [1], in assay [2], in assay [3] and in assay [4] was “inactive” throughout. Also, the ratio activity, negative = inhibition in assay [5] is -18.3%.

Regarding `Cc1cc(C(=O)NCCc2ccc(S(=O)(=O)NC(=O)NN3CCCCCC3)cc2)no1`, the Potency result in assay [1], in assay [2], in assay [3] and in assay [4] was “inactive” in each case.

Consider `CO[C@H]1C[C@@H]2CC[C@@H](C)[C@@](O)(O2)C(=O)C(=O)N2CCCC[C@H]2C(=O)O[C@H]([C@H](C)C[C@@H]2CC[C@@H](OC(=O)C(C)(CO)CO)[C@H](OC)C2)CC(=O)[C@H](C)/C=C(\C)[C@@H](O)[C@@H](OC)C(=O)[C@H](C)C[C@H](C)/C=C/C=C/C=C/1C`, for which the Potency result in assay [1], in assay [2], in assay [3] and in assay [4] was “inactive” in each case. In assay [5], the ratio activity, negative = inhibition is -3.79%.

For `COc1ccc(/C=C/C(=O)O)cc1`, the Potency result in assay [1], in assay [2], in assay [3] and in assay [4] was “inactive” in each case. In assay [5], the ratio activity, negative = inhibition was 1.76%.

Take `O=C(O)COc1ccc(CCNS(=O)(=O)c2ccccc2)s1`: the Potency entry in assay [1], in assay [2], in assay [3] and in assay [4] was “inactive” each time. Further, the ratio activity, negative = inhibition in assay [5] was -0.95%.

Take `CCCC(CCC)C(=O)OC1C[C@H]2CC[C@@H](C1)[N+]2(C)C` (some centres not stated): the Potency entry in assay [1], in assay [2], in assay [3] and in assay [4] was “inactive” each time. Also, the ratio activity, negative = inhibition in assay [5] is 6.3%.

Consider `CN1CCC(OC(=O)C(Oc2ccc(Cl)cc2)Oc2ccc(Cl)cc2)CC1`, for which the Potency in assay [1] was 1 µM (active). Further, the Potency entry in assay [2], in assay [3] and in assay [4] was “inactive” throughout. For the same compound, the ratio activity, negative = inhibition in assay [5] was 2.81%.

As to `CC(=O)Oc1cccc2c1C(=O)c1c(OC(C)=O)cc(C(=O)O)cc1C2=O`, the Potency result in assay [1], in assay [2], in assay [3] and in assay [4] was “inactive” each time. In addition, the ratio activity, negative = inhibition in assay [5] was 0.316%.

Consider `CCCOC(=O)c1ccccc1O`, for which the Potency result in assay [1], in assay [2] and in assay [3] was “inactive” each time. Besides, the ratio activity, negative = inhibition in assay [5] is 5.82%.

For the compound `Cc1ncc(C[n+]2csc(CCOP(=O)(O)O)c2C)c(N)n1`, the Potency result in assay [1], in assay [2] and in assay [3] was “inactive” in each case. Moreover, in assay [5], the ratio activity, negative = inhibition is -8.96%.

Turning to `CCc1ccc(S(=O)(=O)O)cc1`, the Potency result in assay [1], in assay [2], in assay [3] and in assay [4] was “inactive” in each case. Further, in assay [5], the ratio activity, negative = inhibition was -9.66%.

Turning to `CC1CC(OC(=O)C(O)c2ccccc2)CC(C)(C)C1` (configuration not stated), the Potency result in assay [1], in assay [2], in assay [3] and in assay [4] was “inactive” throughout. In assay [5], the ratio activity, negative = inhibition was -3.78%.

Values taken from PubChem BioAssay (NCATS).
